Compounds with a hit are over-represented: about 12% of the library has one in this group of screens.
Sfp inh – blocks B. subtilis Sfp PPTase activity | Q9F4F7 | Biochemical Sfp PPTase activity, qHTS | Potency, µM, inactives show largest response in the series, negative = inhibition, usual class: inhibitors | 310,000 tested, 3.5% active | AID 1490;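 note: the enzyme is Sfp with the accession as filed and its product quenches rhodamine fluorescence; 0% = enzyme reaction without inhibitor and -100% = no enzyme wells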
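Fluorescence-quenching assay: 15 nM Sfp-PPTase preincubated 15 min at room temperature with compound, then 5 uM rhodamine-CoA and 12.5 uM BHQ-2-labelled YbbR peptide added. Fluorescence (ex 525/em 598 nm) read at start and after 30 min; difference gives rate.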
HP1b binding inh – inhibitors of HP1-beta chromodomain binding to methylated histone tails; AlphaScreen HP1-beta / biotin-H3K9me3 peptide binding; Potency, µM (series often up to 114 µM), inactives show at the top dose activity change, negative = inhibition, actives largely listed as inhibitors; 390,000 tested, 0.56% active; AID 540317; note: nearly all actives have a fitted effect of over 70% in size
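HP1-beta protein (50 nM final) preincubated 30 min at room temperature with biotinylated H3(1-18)K9me3 peptide (50 nM) in PBS pH 7.4, 0.01% Tween-20, then compound added for 30 min. AlphaScreen streptavidin donor/nickel chelate acceptor beads (10 ug/mL final), 30 min dark, luminescence read.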
G9a inh – inhibitors of human histone lysine methyltransferase G9a; Q96KQ7; G9a H3K9 monomethylation, AlphaScreen, 2 h; Potency, µM (titrated, usually from 102 µM), inactives show at the top dose activity, negative = inhibition, most hits filed as inhibitors; 350,000 tested, 8.8% active; note: % is set by controls: 0 for no effect and ±100 for the full control effect; nearly all actives have a fitted effect of over 75% in size
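Using a bead-based AlphaScreen, monomethylated H3K9 product from 2 h room-temperature reactions (G9a 20 nM, peptide 500 nM, SAM 20 uM) was detected with 0.5 ug/mL rabbit anti-H3K9me1 antibody.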
BAZ2B inh – blocks human BAZ2B | Q9UIF8 | AlphaScreen BAZ2B-H3K14Ac peptide displacement | Potency, µM (top dose mostly 114 µM), for inactives: at the highest dose activity change, negative = inhibition, actives largely listed as inhibitors | 360,000 tested, 4.4% active; note: % is set by controls: 0 for no effect and ±100 for the full control effect; nearly all actives have a fitted effect of over 60% in size
Target sequence (Q9UIF8 whole entry, looked up): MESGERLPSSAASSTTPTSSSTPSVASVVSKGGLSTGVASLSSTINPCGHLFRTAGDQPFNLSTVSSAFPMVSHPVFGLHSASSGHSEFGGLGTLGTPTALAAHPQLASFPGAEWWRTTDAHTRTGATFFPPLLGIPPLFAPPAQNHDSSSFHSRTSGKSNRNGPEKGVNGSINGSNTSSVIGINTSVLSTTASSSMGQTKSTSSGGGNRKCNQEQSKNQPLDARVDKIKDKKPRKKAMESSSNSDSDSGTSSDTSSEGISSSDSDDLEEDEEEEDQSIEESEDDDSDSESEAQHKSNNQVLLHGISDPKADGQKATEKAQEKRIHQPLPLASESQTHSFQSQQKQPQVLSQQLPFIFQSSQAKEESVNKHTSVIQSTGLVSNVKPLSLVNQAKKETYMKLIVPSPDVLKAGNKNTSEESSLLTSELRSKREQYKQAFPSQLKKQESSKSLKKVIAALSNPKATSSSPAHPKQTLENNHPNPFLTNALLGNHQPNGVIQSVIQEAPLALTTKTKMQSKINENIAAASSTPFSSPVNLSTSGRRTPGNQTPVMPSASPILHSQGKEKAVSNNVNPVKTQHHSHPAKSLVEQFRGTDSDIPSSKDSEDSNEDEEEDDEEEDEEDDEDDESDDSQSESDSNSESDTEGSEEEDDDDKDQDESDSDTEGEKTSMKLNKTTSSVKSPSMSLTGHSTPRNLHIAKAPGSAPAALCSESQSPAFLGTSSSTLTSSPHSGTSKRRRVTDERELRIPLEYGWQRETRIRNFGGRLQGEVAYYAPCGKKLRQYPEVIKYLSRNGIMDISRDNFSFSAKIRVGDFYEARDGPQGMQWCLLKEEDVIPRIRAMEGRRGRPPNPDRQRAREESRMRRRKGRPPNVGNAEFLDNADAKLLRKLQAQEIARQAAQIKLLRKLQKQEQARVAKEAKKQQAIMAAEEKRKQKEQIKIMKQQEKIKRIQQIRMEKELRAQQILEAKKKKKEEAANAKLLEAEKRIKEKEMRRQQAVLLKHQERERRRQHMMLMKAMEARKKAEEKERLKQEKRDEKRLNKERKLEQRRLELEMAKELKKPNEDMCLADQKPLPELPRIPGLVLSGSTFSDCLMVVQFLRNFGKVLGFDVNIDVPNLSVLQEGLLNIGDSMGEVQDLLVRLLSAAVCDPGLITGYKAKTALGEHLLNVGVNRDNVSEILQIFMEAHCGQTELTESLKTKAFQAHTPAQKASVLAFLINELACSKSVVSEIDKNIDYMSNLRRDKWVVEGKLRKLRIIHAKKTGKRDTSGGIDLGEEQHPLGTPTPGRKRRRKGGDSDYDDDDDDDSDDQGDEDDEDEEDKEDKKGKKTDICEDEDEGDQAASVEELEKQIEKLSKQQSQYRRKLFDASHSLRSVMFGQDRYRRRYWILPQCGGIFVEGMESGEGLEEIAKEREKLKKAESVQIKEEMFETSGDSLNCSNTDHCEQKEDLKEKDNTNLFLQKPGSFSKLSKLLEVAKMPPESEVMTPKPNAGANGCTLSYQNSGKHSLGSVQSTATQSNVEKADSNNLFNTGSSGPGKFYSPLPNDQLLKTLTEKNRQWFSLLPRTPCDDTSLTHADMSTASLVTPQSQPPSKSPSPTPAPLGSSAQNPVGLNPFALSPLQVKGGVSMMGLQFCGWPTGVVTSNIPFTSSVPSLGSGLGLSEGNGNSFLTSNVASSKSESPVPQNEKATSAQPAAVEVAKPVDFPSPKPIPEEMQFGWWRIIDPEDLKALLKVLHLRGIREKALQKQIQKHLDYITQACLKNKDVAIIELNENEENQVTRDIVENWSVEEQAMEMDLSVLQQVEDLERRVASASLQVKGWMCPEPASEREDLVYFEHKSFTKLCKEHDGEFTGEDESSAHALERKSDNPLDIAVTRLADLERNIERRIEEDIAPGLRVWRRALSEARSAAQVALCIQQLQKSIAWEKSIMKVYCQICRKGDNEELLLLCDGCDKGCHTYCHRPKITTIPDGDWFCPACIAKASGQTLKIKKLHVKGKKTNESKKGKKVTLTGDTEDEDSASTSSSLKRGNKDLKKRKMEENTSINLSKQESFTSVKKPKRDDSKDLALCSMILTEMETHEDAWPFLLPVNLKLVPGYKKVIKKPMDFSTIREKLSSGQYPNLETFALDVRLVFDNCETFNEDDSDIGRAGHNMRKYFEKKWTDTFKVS
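Inhibition is scored as reduced AlphaScreen emission. The BAZ2B/b-H3(5-23)K14Ac complex (50 nM each) in PBS pH 7.4, 0.01% Tween-20 meets compound (up to 110 uM) for 30 min at RT before bead addition.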
JMJD2A Tudor – inhibitors of human JMJD2A Tudor domain; 390,000 tested, 4.4% active; Potency, µM (series often up to 114 µM), for the others: top-dose activity change, negative = inhibition, actives largely listed as inhibitors; AlphaScreen JMJD2A-Tudor / H3K4me3 peptide binding; O75164; note: % is set by controls: 0 for no effect and ±100 for the full control effect; nearly all actives have a fitted effect of over 50% in size
Active calls of the source: *; [ ] = dose if it differs, or a comment. Calls come from the whole dose curve; as a rule, active = well fitted curve in the direction sought with a large enough effect; inconclusive = small, poorly fitted or top-dose-only effect, or another doubt; inactive = no such curve, though single readings can be large; an effect the other way counts as inactive or inconclusive. Potency is the fitted concentration of half-maximal effect.

`O=C(CSc1ccccc1C(=O)O)NCc1ccco1` gave Sfp inh 17%, HP1b binding inh 37%, G9a inh 59%[59 µM], BAZ2B inh inconclusive and JMJD2A Tudor -3%.
Screening O=C(CSc1nnc(C2CCCCC2)n1Cc1ccccc1)NCc1ccco1 returned Sfp inh -9%, HP1b binding inh inconclusive, G9a inh inconclusive, BAZ2B inh -9% and JMJD2A Tudor 28µM*.
Screening Cc1nc2ccccc2c2c1C(=O)NC2=O returned Sfp inh 1%, G9a inh -4% and BAZ2B inh -1%.
For COc1ccc(/C=C2\C(=O)ON=C2c2ccccc2)cc1 the results were Sfp inh 40µM*, HP1b binding inh -7%, G9a inh 40µM*, BAZ2B inh inconclusive and JMJD2A Tudor 35µM*.
For Cc1ccc(Cn2c(C3CCCN3c3nc(-c4ccc(F)cc4)cs3)nc3cc(C(=O)NCCCO)ccc32)cc1 (configuration not stated) the results were HP1b binding inh 22% and JMJD2A Tudor -32%.
COc1cc(N=Nc2ccc3ccccc3c2)ccc1O was read as Sfp inh 5%, HP1b binding inh inconclusive, G9a inh -47%[12.7 µM], BAZ2B inh 25µM* and JMJD2A Tudor 40µM*.
`Nc1ccc2c(c1)Nc1ccccc1CC2` gave Sfp inh -2%, HP1b binding inh -32%, BAZ2B inh 28µM* and JMJD2A Tudor 50µM*.
For Cc1ccc(-c2nc3ccccn3c2NCc2ccc3c(c2)OCO3)cc1 the results were Sfp inh inconclusive, HP1b binding inh inconclusive, G9a inh inconclusive, BAZ2B inh inconclusive and JMJD2A Tudor 100µM*.
`C=CCOc1ccccc1CN1CCC(Cc2ccccc2)CC1` gave Sfp inh -16%, HP1b binding inh inconclusive, BAZ2B inh inconclusive and JMJD2A Tudor 3.2µM*.
For Nc1ccc2nc(CCCCCCCCc3nc4ccc(N)cc4[nH]3)[nH]c2c1 the results were Sfp inh -1%, HP1b binding inh 4%, G9a inh 32µM*, BAZ2B inh 22µM* and JMJD2A Tudor 50µM*.
For OCCCNc1nc(-c2ccccc2)nc2c1oc1ccccc12 the results were Sfp inh 3%, HP1b binding inh 1%, G9a inh 50µM*, BAZ2B inh inconclusive and JMJD2A Tudor -9%.
Oc1ccccc1N=Cc1c(O)ccc2ccccc12 was read as Sfp inh -1%, HP1b binding inh -3%, G9a inh 7.9µM*, BAZ2B inh 11µM* and JMJD2A Tudor inconclusive.
For C=CCn1c(CCCOc2ccc(Cl)cc2Cl)nnc1SCC(=O)Nc1nccs1 the results were Sfp inh 14%, HP1b binding inh 42%, G9a inh 40µM*, BAZ2B inh -17% and JMJD2A Tudor -20%.
Cc1ccccc1NNC(N)=S was read as Sfp inh 50µM*, HP1b binding inh 10%, G9a inh 11µM*, BAZ2B inh -17% and JMJD2A Tudor -15%.
N#CCCn1c(=O)c(-c2cccc(C#N)c2)nc2cnc(N3CCOCC3)nc21 was read as Sfp inh 29% and G9a inh 8%[0.501 µM].
Screening COc1ccc(OC)c(NC(=O)CN2C(=O)COc3ccc(C)cc32)c1 returned Sfp inh 14%, HP1b binding inh 7%, G9a inh 11%, BAZ2B inh -8% and JMJD2A Tudor -4%.
For Cc1cc(Cl)ccc1NC(=O)COC(=O)c1cc([N+](=O)[O-])ccc1N1CCOCC1 the results were HP1b binding inh -23%, G9a inh 56µM*, BAZ2B inh -28% and JMJD2A Tudor inconclusive.
C=CCn1c(=S)[nH]c2cc(C(=O)NCCc3ccc(S(N)(=O)=O)cc3)ccc2c1=O was read as HP1b binding inh 43%, G9a inh inconclusive, BAZ2B inh -3% and JMJD2A Tudor -4%.
`COc1ccc(-c2nnc(SCC(=O)NCc3ccc(C)cc3)nc2-c2ccc(OC)c(OC)c2)cc1OC` gave HP1b binding inh 11%, G9a inh -34%[59 µM], BAZ2B inh -25% and JMJD2A Tudor -29%.
Screening Cc1ccc(OCc2n[nH]c(=S)n2-c2ccc(Br)cc2)cc1 returned Sfp inh 16%, HP1b binding inh 2%, G9a inh 2%[0.501 µM], BAZ2B inh -33% and JMJD2A Tudor -35%.
For COc1ccc(N2CCN(c3oc(-c4ccco4)nc3C#N)CC2)cc1 the results were Sfp inh -5%, HP1b binding inh inconclusive, G9a inh 25µM* and JMJD2A Tudor 32µM*.
Screening COc1cc(C2CC(=O)c3cnc(N4CCN(Cc5ccccc5)CC4)nc3C2)cc(OC)c1OC (configuration not stated) returned Sfp inh -19%, HP1b binding inh -20%, G9a inh inconclusive, BAZ2B inh -36% and JMJD2A Tudor -36%.
Screening Nc1ncnc(Sc2ncccn2)c1[N+](=O)[O-] returned Sfp inh 35µM*, HP1b binding inh 31%, G9a inh inconclusive, BAZ2B inh 79µM* and JMJD2A Tudor -20%.
`CCN(C(=O)COC(=O)c1ccc(F)c(S(=O)(=O)N2CCOCC2)c1)C1CCS(=O)(=O)C1` (configuration not stated) gave Sfp inh 9%, HP1b binding inh 15%, BAZ2B inh -3% and JMJD2A Tudor -15%.
For O=C(CCCC(=O)c1ccccc1)Nc1ccc(F)cc1 the results were Sfp inh 4%, HP1b binding inh 1%, G9a inh -2%[12.7 µM], BAZ2B inh -1% and JMJD2A Tudor -16%.
Screening Cc1ccc(SC(CC(=O)c2ccc(F)cc2)C(=O)O)cc1 (configuration not stated) returned Sfp inh 50µM*, HP1b binding inh 51%, G9a inh inconclusive, BAZ2B inh 49% and JMJD2A Tudor -5%.
For O=C(CN1C(=O)S/C(=C\C=C\c2ccccc2)C1=O)Nc1cccc(O)c1 the results were Sfp inh -6%, HP1b binding inh 1%, G9a inh -8%, BAZ2B inh -35% and JMJD2A Tudor -32%.
For COc1ccc2cc(-c3[nH]ncc3CN3C[C@@H]4CCC[C@H]3C4)ccc2c1 the results were Sfp inh 11%, HP1b binding inh 16%, G9a inh -6%, BAZ2B inh 0% and JMJD2A Tudor -22%.
`O=[N+]([O-])c1ccc(NC(=S)N/C(=N/CS(=O)(=O)c2ccccc2)c2ccccc2)cc1` gave Sfp inh -7%, HP1b binding inh 25%, G9a inh 11µM*, BAZ2B inh inconclusive and JMJD2A Tudor -25%.

Screening results (PubChem)
